According to PubChem BioAssay (NCATS):
Inconclusive results are not listed. Entries that show only a call come without a potency. Calls of active or inactive are those of the source. Calls follow the shape of the dose curve; as a rule, active = well fitted curve in the direction sought with a large enough effect; inconclusive = small, poorly fitted or top-dose-only effect, or another doubt; inactive = no such curve, though single readings can be large; an effect the other way counts as inactive or inconclusive. Positions of bridges follow the written chain, without caps; N, C: chain ends. Non-standard residues stand in square brackets, D forms with d. Residues, ends and D or L forms follow the SMILES beside them. ξ: configuration not given here. *: point of attachment. Octanoyl(6-Me) = CCC(C)CCCCC(=O)*; ξThr(3R) = C[C@@H](O)C(N)C(=O)O; dDab = NCC[C@@H](N)C(=O)O; Dab = NCC[C@H](N)C(=O)O

Tests used:
[1] = tested on: Zika virus NS2B-NS3 protease; test: Primary screen GU AMC qHTS for Zika virus inhibitors (AID 1347154); also: nearly all actives have a fitted effect of over 70% in size; also: potency is read from the fitted curve at half-maximal effect
How it was run: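 Unlinked Zika NS2B hydrophilic domain/NS3 protease domain noncovalent complex (25 nM final) in 10 mM Tris-HCl pH 8.0, 0.01% Tween 20, with AMC peptide substrate. Fluorescence (ex 340, em 450 nm) change over 15 min, room temperature; percent inhibition fitted to 4-parameter Hill equation.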

[2] = tested on: Zika virus NS2B-NS3 protease (unlinked complex); test: Primary screen GU Rhodamine qHTS for Zika virus inhibitors: Unlinked NS2B-NS3 protease assay (AID 1347159); also: nearly all actives have a fitted effect of over 60% in size; also: potency is read from the fitted curve at half-maximal effect
How it was run: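 Enzyme 25 nM in Tris-HCl pH 8.0 + 0.01% Tween 20; compounds up to 114 microM, 15 min RT dark; + Rhod110 substrate 1.5 microM; read t0 and 15 min; delta fluorescence → % inhibition → 4-parameter Hill fit.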

[3] = tested on: Zika virus NS2B-NS3 protease (linked construct); test: Primary screen NINDS Rhodamine qHTS for Zika virus inhibitors (AID 1347160); also: nearly all actives have a fitted effect of over 55% in size; also: potency is read from the fitted curve at half-maximal effect
How it was run: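 Enzyme (25 nM, linked NS2B-NS3) was preincubated 15 min with compound in 10 mM Tris-HCl pH 8.0, 0.01% Tween 20. Rhodamine110 substrate (1.5 microM) was then added and fluorescence read at start and after 15 min.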

[4] = Confirmatory screen GU Rhodamine qHTS for Zika virus inhibitors qHTS (AID 1347157); details: purified enzyme assay, Rhodamine110 substrate fluorescence, 15 min; also: potency is read from the fitted curve at half-maximal effect; nearly all actives have a fitted effect of over 70% in size
How it was run: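 Percent inhibition derives from the 15-min fluorescence change (ex 480, em 540 nm), normalized to no-enzyme and no-inhibitor wells. Reactions contained 25 nM NS2B-NS3 complex and 1.5 microM substrate in 10 mM Tris-HCl pH 8.0.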

[5] = Confirmatory screen NINDS Rhodamine qHTS for Zika virus inhibitors (AID 1347161); also: potency is read from the fitted curve at half-maximal effect; nearly all actives have a fitted effect of over 60% in size
How it was run: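 Purified linked NS2B-NS3 protease (NS2B hydrophilic domain joined to NS3 protease by flexible linker), 25 nM in 10 mM Tris-HCl pH 8.0, 0.01% Tween 20. Compounds titrated, 15 min preincubation at room temperature; 1.5 microM Rhodamine110 substrate, FITC fluorescence change over 15 min.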

[6] = ZIKV-mCherry secondary qHTS for Zika virus inhibitors (AID 1347158); also: top concentration of the series differs between compounds
How it was run: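 This orthogonal imaging screen measured ZIKV-mCherry infection of Vero cells exposed to compound, MOI 1, 48-72 h. Percent infection came from segmented nuclei scored mCherry-positive above 3 SD of negative controls.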

[7] = tested on: Zika virus NS2B-NS3 protease (linked); test: 384 well plate NINDS AMC confirmatory qHTS for Zika virus inhibitors (AID 1347163);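 also: linked protease at 5 30 or 60 nM final depending on run; fluorescence of AMC released from Ac-VKTGKR-AMC peptide cleaved by the protease; top concentration of the series differs between compounds; nearly all actives have a fitted effect of over 50% in size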
How it was run: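 Enzyme (5, 30 or 60 nM final) first met test compounds for ~15 min. The AMC-tagged peptide Ac-VKTGKR-AMC followed at 30 microM. Fluorescence was then recorded at 25 min and scaled against no-enzyme and no-inhibitor wells.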

[8] = tested on: Zika virus NS2B-NS3 protease (linked construct); test: 384 well plate NINDS Rhodamine confirmatory qHTS for Zika virus inhibitors (AID 1347164);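 also: fluorescence from protease cleavage of Ac-LKRR-rhodamine 110 substrate; potency is read from the fitted curve at half-maximal effect; nearly all actives have a fitted effect of over 65% in size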
How it was run: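 Fluorescence at 485/538 nm was measured 25 minutes after adding 10 microM Ac-LKRR-Rd substrate, in the dark at room temperature. The protease (5, 30 or 60 nM final) had been preincubated ~15 minutes with compound; aprotinin as control.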

O=C(Nc1ccc(Oc2ccnc3[nH]ccc23)c(F)c1)c1cccn(-c2ccc(F)cc2)c1=O
Potency [1]: inactive
Potency [2]: inactive
Potency [3]: inactive

O=C(C[C@@H]1CC=CCCC(=O)O[C@H](c2ccccc2)CNC1=O)NCc1ccc(Cl)cc1
Potency [1]: inactive

Nc1ccc(C(=O)Nc2cccc(-c3nc(N4CCOCC4)c4oc5ncccc5c4n3)c2)cn1
Potency [3]: inactive

C=C(C)[C@@H]1CC[C@]2(C(=O)O)CC[C@]3(C)[C@H](CC[C@@H]4[C@@]5(C)CC[C@H](O)C(C)(C)[C@@H]5CC[C@]43C)[C@@H]12
Potency [1]: inactive
Potency [3]: 6.21 µM (active)

CCOc1cc2c(c(F)c1OCC)C(=N)N(CC(=O)c1cc(N3CCOCC3)c(OC)c(C(C)(C)C)c1)C2
Potency [1]: inactive
Potency [2]: inactive
Potency [3]: inactive

CC(C)n1cnc2c(NCCc3ccc(O)cc3)nc(-c3csc4ccccc34)nc21
Potency [1]: inactive
Potency [3]: inactive

CCC[C@H]1C[C@H](C(=O)N[C@@H]([C@@H]2O[C@@H](SC)[C@@H](O)[C@@H](O)[C@@H]2O)[C@H](C)Cl)N(C)C1
Potency [2]: inactive
Potency [3]: inactive

CCc1ccc(C(=O)Nc2cc(CN3CCN(C)CC3)cc(C(F)(F)F)c2)cc1C#Cc1cnc2ccnn2c1
Potency [1]: inactive
Potency [2]: inactive
Potency [3]: inactive

Cc1coc2c1C(=O)C(=O)c1c-2ccc2c(C)cccc12
Potency [2]: 35.5 µM (active)
Potency [3]: 25.1 µM (active)

CCc1nc(-c2cccc(C)c2)c(-c2ccnc(NC(=O)c3ccccc3)c2)s1
Potency [2]: inactive
Potency [3]: inactive

CCNC(=O)Nc1ccc(-c2nc3c(c(N4CCOC[C@H]4C)n2)CCN(C2COC2)C3)cc1
Potency [1]: inactive

FC(F)(F)c1ccc(Nc2nc3ccc(Oc4ccnc(-c5ncc(C(F)(F)F)[nH]5)c4)cc3[nH]2)cc1
Potency [1]: inactive
Potency [3]: inactive

CCCNC(=O)[C@H]1O[C@H]1C(=O)N[C@H](C(=O)N1CCC[C@@H]1C(=O)OC)C(C)CC (some centres not stated)
Potency [1]: inactive

C[N+]1(C)[C@@H]2C[C@@H](OC(=O)C(O)(c3cccs3)c3cccs3)C[C@H]1[C@@H]1O[C@@H]12
Potency [1]: inactive
Potency [2]: inactive
Potency [3]: inactive

O=C(O)CCCCCC(=O)NN=C1CCCC1
Potency [1]: inactive

Cc1cncc2cccc(S(=O)(=O)N3CCCN(C(=O)CN)C[C@@H]3C)c12
Potency [1]: inactive
Potency [2]: inactive
Potency [3]: inactive

COc1cc(CCc2cc(NC(=O)c3ccc(N4C[C@@H](C)N[C@@H](C)C4)cc3)n[nH]2)cc(OC)c1
Potency [1]: inactive
Potency [2]: inactive
Potency [3]: inactive

C=C1C(=O)O[C@H]2[C@@H]1CCC(C)=CCC[C@@]1(C)O[C@@H]21
Potency [1]: inactive

c1ccc2c(Oc3nc(Nc4ccc(N5CCOCC5)cc4)c4ncn(C5CCCCC5)c4n3)cccc2c1
Potency [1]: inactive
Potency [2]: inactive
Potency [3]: inactive

N[C@H]1CN(c2c(F)cc3c(=O)c(C(=O)O)cn(C4C[C@@H]4F)c3c2Cl)CC12CC2 (some centres not stated)
Potency [1]: inactive
Potency [2]: inactive
Potency [3]: inactive

Cn1cc(-c2ccc3ncc(Cc4ccc5ncccc5c4)n3n2)cn1
Potency [2]: inactive
Potency [3]: inactive

CCCCOc1ccc(C(=O)Nc2ccc(F)cc2F)cc1
Potency [1]: inactive
Potency [2]: inactive
Potency [3]: inactive

Nc1ccn(C2CO[C@H](CO)O2)c(=O)n1 (some centres not stated)
Potency [1]: inactive
Potency [2]: inactive
Potency [3]: inactive

C[C@@H](Cc1cc2c(c(C(N)=O)c1)N(CCCO)CC2)NCCOc1ccccc1OCC(F)(F)F
Potency [1]: inactive
Potency [2]: inactive
Potency [3]: inactive

COc1cc(C(=O)NC2CCN(C)CC2)ccc1Nc1ncc2c(n1)N(C1CCCC1)CCC(=O)N2C(C)C
Potency [1]: inactive

CN1CCc2c(c3ccccc3n2Cc2ccc(C(=O)NO)cc2)C1
Potency [1]: inactive
Potency [2]: inactive
Potency [3]: inactive

Cc1ccccc1C(=O)Nc1ccc(C(=O)N2CCCC(O)c3cc(Cl)ccc32)c(C)c1 (configuration not stated)
Potency [1]: inactive
Potency [2]: inactive
Potency [3]: inactive

CN(C)CC(=O)N1CCC(c2ccc(NC(=O)c3ncc(C#N)[nH]3)c(C3=CCCCC3)c2)CC1
Potency [1]: inactive
Potency [4]: 12.4 µM (active)
Potency [3]: inactive
Potency [5]: 9.87 µM (active)

C[C@H]1C[C@H]2[C@@H]3CCC4=CC(=O)C=C[C@]4(C)[C@@H]3C(=O)C[C@]2(C)[C@@]1(O)C(=O)CO
Potency [1]: inactive

Cn1cnc2c(F)c(Nc3ccc(Br)cc3F)c(C(=O)NOCCO)cc21
Potency [1]: inactive
Potency [2]: inactive
Potency [3]: inactive

CCC(C)CCCCC(=O)N[C@@H](CCN)C(=O)NC(C(=O)N[C@H](CCN)C(=O)N[C@@H]1CCNC(=O)C([C@@H](C)O)NC(=O)[C@@H](CCN)NC(=O)[C@@H](CCN)NC(=O)[C@@H](CC(C)C)NC(=O)[C@H](Cc2ccccc2)NC(=O)[C@H](CCN)NC1=O)[C@@H](C)O (stereo partly drawn) ({Octanoyl(6-Me)}-[Dab][ξThr(3R)][dDab][dDab][Dab]F[dL][dDab][dDab][ξThr(3R)]; lactam 4-C)
Potency [1]: inactive

O=c1c(O)c(-c2ccc(O)c(O)c2)oc2cc(O)ccc12
Potency [1]: 17.1 µM (active)
Potency [4]: 44.7 µM (active)
Potency [6]: inactive
Potency [3]: 22 µM (active)
Potency [5]: 44.7 µM (active)
Potency [7]: inactive
Potency [8]: 316 µM (active)

CN1[C@H]2CC(OC(=O)[C@@H](CO)c3ccccc3)C[C@H]1[C@H]1O[C@H]12 (some centres not stated)
Potency [1]: inactive

OCCNC1CCCc2c1[nH]c1ccc(-c3ccccc3)cc21 (configuration not stated)
Potency [1]: inactive
Potency [2]: inactive
Potency [3]: inactive

CC(O)(C#Cc1ccc2c(c1)N(c1nc(N)ncc1Cl)CC2)c1nccs1 (configuration not stated)
Potency [1]: inactive
Potency [3]: inactive

Oc1ccc([C@@H]2Oc3ccc(O)cc3[C@@H]3CCC[C@@H]32)cc1
Potency [1]: inactive
Potency [3]: inactive

c1cncc(CN2CCC(n3ncc4c(N5CCOCC5)nc(-c5ccc6[nH]ccc6c5)nc43)CC2)c1
Potency [1]: inactive
Potency [2]: inactive
Potency [3]: inactive

CC1=C(C(=O)Nc2cc3cn[nH]c3cc2F)C(c2ccc(Cl)cc2F)N=C(c2ccnc(Cl)c2)N1 (configuration not stated)
Potency [1]: inactive
Potency [2]: inactive
Potency [3]: inactive

C[C@H](O)[C@@H]1C(=O)N2C(C(=O)O)=C(S[C@@H]3CN[C@H](CNS(N)(=O)=O)C3)[C@@H](C)[C@@H]12
Potency [2]: inactive
Potency [3]: inactive
